Screens deposited in PubChem BioAssay by National Center for Advancing Translational Sciences (NCATS).
Rows were chosen to be rich in hits. Some 19% of all compounds tested hit in one or more screens of this group.
Cycloheximide cs = counter-screen for Shiga toxin inhibitors: cycloheximide protein synthesis inhibition. cell reporter, cycloheximide protein synthesis inhibition counterscreen. max response, %. 300,000 compounds, 12% hits. AID 2314; in the data active = max response mostly above about 13%, no sharp cut-off; inactive = mostly below about 14%; note: read at 38.3 µM for the half of the compounds with a filed dose; 0% is about no effect
Shiga toxin inh = blocks Shiga toxin action in Vero cells | inhibition, % at 38.7 µM | Vero cells, Shiga toxin protein synthesis inhibition reporter | 290,000 compounds, 9.2% hits; in the data active = inhibition mostly above about 28%, no sharp cut-off; inactive = mostly below about 43%; note: 0% is about no effect
SARS PLpro yeast = inhibitors of SARS-CoV papain-like protease in yeast; AID 485353; S. cerevisiae expressing SARS-CoV PLpro, growth rescue; Potency, µM (highest dose often 32.9 µM), for inactives: top-dose activity, positive = growth rescue, most hits filed as activators; 330,000 compounds, 0.19% hits; calls by dose curve; note: potency is the fitted concentration of half-maximal effect; 0% is about no effect; nearly all actives have a fitted effect of over 55% in size
AMA1-RON2 inh = inhibitors of Plasmodium falciparum AMA1-RON2 interaction; AlphaScreen AMA1-biotinylated RON2 peptide binding; Potency, µM (titrated, usually from 58.2 µM), for the others: at the highest dose activity change, negative = inhibition, actives largely listed as inhibitors; 360,000 compounds, 0.2% hits;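 note: potency is the fitted concentration of half-maximal effect; 0% = vehicle wells and -100% = peptide control; nearly all actives have a fitted effect of over 45% in size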
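AMA1 (3D7) with his tag at 25 nM final met compounds first, then biotinylated RON2 peptide at 25 nM; detection used donor plus acceptor beads, 10 µg/mL apiece, read by AlphaScreen after 30 min at room temperature.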
Pf growth 48h = inhibits P. falciparum growth in the first generation, 48 h. P. falciparum luciferase growth in erythrocytes, 48 h. 310,000 compounds, 5.9% hits. Potency, µM (doses to about 28.7 µM), inactives show top-dose activity change, negative = inhibition, usual class: inhibitors. AID 504832; note: potency is the fitted concentration of half-maximal effect; % is set by controls: 0 for no effect and ±100 for the full control effect
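Cell-based growth assay: transgenic P. falciparum expressing firefly luciferase, cultured in red cells within RPMI 1640 containing 0.5% w/v Albumax, 24 mM bicarbonate and gentamycin. A drop in luciferase activity indicates inhibition.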
Pf growth 96h = P. falciparum growth inhibition at 96 hours; P. falciparum luciferase reporter growth, 96 h; Potency, µM (series often up to 28.7 µM), for the others: top-dose activity change, negative = inhibition, usual class: inhibitors; 320,000 compounds, 6.9% hits; note: potency is the fitted concentration of half-maximal effect; % is set by controls: 0 for no effect and ±100 for the full control effect
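Two parasite generations (96 h, 37 C, 5% CO2) of compound exposure in infected erythrocytes (0.05% parasitemia, 2% hematocrit). Luciferase-reporter P. falciparum; decreased luminescence indicates inhibited growth, aimed at apicoplast-acting delayed death.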
* hit, by the source's call; u = inconclusive; x = no result given; [ ] = another dose, or the depositor's remark. Unless noted, calls come from the whole dose curve; as a rule, active = well fitted curve in the direction sought with a large enough effect; inconclusive = small, poorly fitted or top-dose-only effect, or another doubt; inactive = no such curve, though single readings can be large; an effect the other way counts as inactive or inconclusive.

SMILES	Cycloheximide cs	Shiga toxin inh	SARS PLpro yeast	AMA1-RON2 inh	Pf growth 48h	Pf growth 96h
COc1ccc(C(=O)N/C(=C/c2ccco2)C(=O)NC2CCS(=O)(=O)C2)cc1 (stereo not drawn)	9	2	-2%	3%	20%	u
CC(C)=CCN1CCN(Cc2cc(CC(C)C)n[nH]2)CC1CCO (stereo not drawn)	-1	-8	1%	1%	-18%	13%
COCCn1c(SCC(=O)Nc2ccccc2OC)nc2ccccc2c1=O	-2	-6	-4%	4%	-16%	-28%
CCn1ncc(/C=N\NC(=O)Cc2ccc([N+](=O)[O-])cc2)c1C	-2	2	-6%	5%	-2%	9%
COCCn1c(C)cc(C2=NNC(=Nc3ccccc3)SC2)c1C	23*	34	4%	34%	u	-138%
CN[C@@H](C)C(=O)NC[C@H]1O[C@@H](n2cnc3c(N)ncnc32)[C@H](O)[C@@H]1O	x	x	12%	4%	x	x
CC(C)NC(=O)C1(N2C(=O)c3ccccc3C2=O)CCCC1	x	x	x	-13%	x	x
COc1ccc(C2C(C(=O)N3CCN(c4ccccn4)CC3)CC(=O)N2c2ccc(OC)cc2)cc1 (stereo not drawn)	-3	-11	30%	19%	4.7µM*	10%
Cc1ccccc1N(CC(=O)N/N=C/c1ccc(N(C)C)cc1)C(=O)c1ccccc1	34*	31	-11%	-3%	7%	x
O=C(O)c1cc(-c2c[nH]c3ccccc23)nc2cc3ccccc3cc12	36*	67*	-2%	x	-3%	-18%
C/C(CC(=O)Nc1ccc2c(c1)OCO2)=N\NC(=O)C(c1ccccc1)c1ccccc1	-2	-7	-24%	30%	-4%	u
COc1ccc(CN2C[C@]3(CO)O[C@@H](CO)C[C@@H]3S2(=O)=O)cc1	x	x	3%	-6%	x	x
Cc1sc2ncnc(SCC(=O)c3cccs3)c2c1C	35*	72*	7%	36%	51%	x
Cc1ccc(-c2nc3cc(C)c(Br)c(C)n3c2Cc2ccsc2)cc1	x	x	x	29%	x	x
CCOC(=O)C1(CCC(=O)OCc2ccccc2)CCCCC1=O (stereo not drawn)	x	x	x	-5%	x	x
CCc1nnc(NC(=O)c2cccc(S(=O)(=O)N3CCN(c4ccccc4)CC3)c2)s1	0	15	16%	19%	x	10µM*
Cc1cc2ccccn2c1C(=O)c1ccc([N+](=O)[O-])o1	34*	23	-4%	-20%	-28%	u
Cc1cc([N+](=O)[O-])cnc1N1CCOCC1	-3	-11	-3%	5%	-4%	-12%
COc1ccc(/C=N/NC(=O)c2cnccn2)cc1O	65*	38*	-3%	2%	90%	-13%
COc1cccc(CC2(CO)CCCN(C/C=C/c3ccccc3OC)C2)c1 (stereo not drawn)	-5	-2	0%	-8%	u	-6%
CC(C)CN(C(=O)CCC(=O)OCc1ccc(Cl)cc1Cl)c1c(N)n(CC(C)C)c(=O)[nH]c1=O	x	x	4%	15%	-34%	u
CCCn1nnc(NC(=O)c2cccc(Cl)c2)n1	35	128	3%	21%	79%	-14%
CC1CCc2c(sc(NC(=O)c3cccs3)c2C(=O)O)C1 (stereo not drawn)	47*	81*	-10%	-2%	100%	28%
CCc1nnc(NC(=O)c2cc(Cl)ccn2)s1	41*	77*	18%	-77%	u	5.9µM*
CN(C)/C=N/c1ncnc2c1cnn2-c1ccc(C(F)(F)F)cn1	41*	77*	-5%	-11%	41%	17%
SMILES	Cycloheximide cs	Shiga toxin inh	SARS PLpro yeast	AMA1-RON2 inh	Pf growth 48h	Pf growth 96h
CCCN1C2CCCC1CC(NC(=O)c1cc(OC)c(OC)c(OC)c1)C2 (stereo not drawn)	-4	-20	3%	-7%	u	75%
O=C(NCC1CCCO1)c1cccc(S(=O)(=O)N(Cc2ccccc2)c2ccccc2)c1 (stereo not drawn)	x	x	2%	-11%	u	-2%
COc1ccc(-n2ncc3c(N4CCC(C)CC4)ncnc32)cc1	20*	26*	-7%	19%	311%	369%
COc1ccc(/C(N)=N/OC(=O)CCC2CCCC2)cc1OC	23*	58*	5%	9%	21%	u
O=C(CNC(=O)c1cccnc1)N/N=C/c1ccc(O)cc1O	13*	2	2%	114%	-21%	-13%
Oc1nc(Nc2ccccc2)sc1/C=C1\C=Nc2ccccc21	49*	64*	-1%	5%	17%	51%
O=c1/c(=C/c2ccc([N+](=O)[O-])cc2)sc2n1CCCN=2	35*	46*	-15%	-1%	98%	116%
